CHT PAM = allosterically activates the human high affinity choline transporter | Q9GZV3 | CHT-expressing cells, membrane potential dye, choline EC20; hits give high values; LV-AA mutant CHT in HEK293 cells | B-score at 10 µM | hit rate 0.49% among 310,000 | AID 488977;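 active = initial fluorescence not abnormally high and integrated response B-score, plate-corrected, over 3 SD above library mean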
Target sequence (Q9GZV3 whole entry, looked up): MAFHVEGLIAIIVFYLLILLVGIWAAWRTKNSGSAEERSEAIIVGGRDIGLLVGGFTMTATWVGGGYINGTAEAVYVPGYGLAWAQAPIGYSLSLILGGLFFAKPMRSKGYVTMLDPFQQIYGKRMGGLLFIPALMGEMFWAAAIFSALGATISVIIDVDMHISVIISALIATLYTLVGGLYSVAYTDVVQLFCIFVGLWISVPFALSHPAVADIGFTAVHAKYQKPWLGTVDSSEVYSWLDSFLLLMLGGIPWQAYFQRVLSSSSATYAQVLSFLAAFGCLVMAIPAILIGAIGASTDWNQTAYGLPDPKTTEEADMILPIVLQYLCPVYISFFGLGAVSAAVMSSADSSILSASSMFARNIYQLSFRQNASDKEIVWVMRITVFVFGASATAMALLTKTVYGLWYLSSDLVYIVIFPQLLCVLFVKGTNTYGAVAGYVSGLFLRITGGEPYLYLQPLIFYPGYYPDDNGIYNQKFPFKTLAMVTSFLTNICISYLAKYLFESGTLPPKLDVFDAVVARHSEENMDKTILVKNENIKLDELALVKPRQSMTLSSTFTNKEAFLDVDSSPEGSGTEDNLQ
TMEM16A inh = mouse TMEM16A channel inhibition, primary screen | hit rate 1.2% among 310,000 | Q8BHY3 | normalized B-score (activity score, 25-100; higher = stronger inhibition) at 10 µM | HEK293 TMEM16A/YFP iodide influx fluorescence, ionomycin;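 active = ratio plate-corrected score three or more library SD toward inhibition, starting fluorescence score within five deviations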;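 note: score derived from kinetic fluorescence span divided by baseline fluorescence per well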
ANO1 activ = activates or potentiates the mouse TMEM16A chloride channel; B-score at 10 µM; HEK293 TMEM16A/YFP-H148Q/I152L, iodide quench fluorescence; hits give low values; AID 623877; hit rate 0.3% among 340,000; Q8BHY3;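 active = fluorescence-ratio B-score plate-corrected deviation score at least 3 library SD below zero, with starting fluorescence score within 5 deviations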;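 note: channel opened by trigger with iodide after compound preincubation; score built on the fluorescence ratio of max minus min over baseline; more negative score means more quench and so TMEM16A activation or potentiation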
CHT inh = human CHT choline transport inhibition; Q9GZV3; CHT-expressing cells, membrane potential dye, choline response; hits give low values; B-score at 10 µM; hit rate 0.86% among 310,000; AID 488975;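 active = B-score over 3 SD under the library average, and starting fluorescence ratio not unusually high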;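 note: choline stimulus applied at its EC90 after an EC20 pre-addition; B-score computed on integrated fluorescence ratio after choline addition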
* hit, by the source's call. Most compounds without a hit are left out; they make up all but 2.3% or so of the library.

What do the screens show for `COc1cccc(Nc2nc(N)c([N+](=O)[O-])c(N3CCOCC3)n2)c1`?
CHT PAM: inactive; TMEM16A inh: inactive; ANO1 activ: inactive; CHT inh: inactive

How did CCOc1cc(/C=C(\C#N)C(=O)Nc2cccc(C(=O)O)c2)cc(Br)c1OC(=O)c1ccc(OC)cc1 do in these assays?
CHT PAM: inactive; TMEM16A inh: 100*; ANO1 activ: inactive; CHT inh: inactive

How did O=C(COC(=O)CC1CC2CCC1C2)Nc1ccc(F)cc1Cl (centres undefined) do in these assays?
ANO1 activ: inactive

Results for CC(=O)O[C@H]1C[C@@H]2CC[C@@H]3[C@H](CC[C@@]4(C)[C@H]3C[C@H]([N+]3(C)CCCCC3)[C@@H]4OC(C)=O)[C@@]2(C)C[C@@H]1N1CCCCC1 ?
CHT PAM: 6.5*; TMEM16A inh: inactive; CHT inh: inactive

What do the screens show for `CN(C)C1=NC[C@H](Cc2ccccc2)N1CC1CCCC1`?
CHT PAM: inactive; TMEM16A inh: inactive; ANO1 activ: inactive; CHT inh: inactive

Results for CCCCCn1c(CN2CCN(c3cccc(Cl)c3)CC2)nc2c1c(=O)n(C)c(=O)n2C ?
CHT PAM: inactive; TMEM16A inh: inactive; ANO1 activ: inactive; CHT inh: inactive

How did Cc1noc(C)c1COc1cccc(C(=O)Nc2ccccc2N2CCOCC2)c1 do in these assays?
CHT PAM: inactive; TMEM16A inh: inactive; ANO1 activ: inactive; CHT inh: inactive

Results for CC1(C)CC(N2CCN(CCO)CC2)=CC(=S)N1 ?
CHT PAM: inactive; TMEM16A inh: inactive; ANO1 activ: inactive; CHT inh: inactive

How did CCOCCCN(C)C1CCN(C(=O)c2oc3ccccc3c2NC(=O)COc2ccc(F)cc2)CC1 do in these assays?
CHT PAM: inactive; TMEM16A inh: inactive; ANO1 activ: inactive; CHT inh: -7.2*

What do the screens show for `COc1ccccc1N(CC(=O)NCCSCc1ccccc1)S(=O)(=O)c1ccc(C)cc1`?
CHT PAM: inactive; TMEM16A inh: 25*; ANO1 activ: inactive; CHT inh: inactive

Results for CCOC(=O)N1CCN(CC(O)COc2ccccc2C(C)C)CC1 (centres undefined) ?
CHT PAM: inactive; TMEM16A inh: inactive; ANO1 activ: inactive; CHT inh: inactive

What do the screens show for `C=CC#CC1(O)CC(C)[N+](C)(C)CC1C` (centres undefined)?
CHT PAM: inactive; TMEM16A inh: inactive; ANO1 activ: inactive; CHT inh: inactive

How did O=C(OCC(O)COc1ccccc1)c1ccc([N+](=O)[O-])cc1 (centres undefined) do in these assays?
CHT PAM: inactive; TMEM16A inh: inactive; ANO1 activ: inactive; CHT inh: inactive

How did CCC1CCCCN1C(=O)c1cccc(S(=O)(=O)Nc2cc(C(F)(F)F)ccc2Cl)c1 (centres undefined) do in these assays?
CHT PAM: inactive; TMEM16A inh: 25*; ANO1 activ: inactive; CHT inh: inactive

How did Cc1ccc(C2=NC(=O)/C(=C/c3cc(O)c(O)c(Br)c3)S2)cc1 do in these assays?
ANO1 activ: -6*

How did O=C(Nc1ccc2c(c1)OCO2)C1CCN(S(=O)(=O)c2cccc3cccnc23)CC1 do in these assays?
CHT PAM: inactive; TMEM16A inh: inactive; ANO1 activ: inactive; CHT inh: inactive

How did OCCNC(=S)Nc1cccc(Cl)c1Cl do in these assays?
CHT PAM: inactive; TMEM16A inh: inactive; ANO1 activ: inactive; CHT inh: inactive

What do the screens show for `O=[N+]([O-])c1ccc(NC(=S)NCc2ccc(F)cc2)cc1`?
CHT PAM: inactive; TMEM16A inh: 25*; ANO1 activ: -5*; CHT inh: inactive

What do the screens show for `CN(C)CCCn1c(=S)[nH]c2ccccc2c1=O`?
CHT PAM: inactive; TMEM16A inh: inactive; ANO1 activ: inactive; CHT inh: inactive

What do the screens show for `C(=C\c1sc(Nc2ccccc2)n[n+]1-c1ccccc1)/c1ccccc1`?
ANO1 activ: -8.9*

How did O=C(Nc1ccc2nc(-c3ccccc3)oc2c1)c1ccco1 do in these assays?
CHT PAM: inactive; TMEM16A inh: inactive; ANO1 activ: -14*; CHT inh: inactive

Results for COc1ccc(C2CC(=O)Oc3c(C(CCN4CCCC(C)C4)c4ccc(N(C)C)cc4)c(OC)cc(OC)c32)cc1 (centres undefined) ?
CHT PAM: inactive; TMEM16A inh: inactive; ANO1 activ: inactive; CHT inh: inactive

How did COc1ccc(NC(=O)c2cccc(S(=O)(=O)Nc3ccc(Br)cc3)c2)cn1 do in these assays?
CHT PAM: inactive; TMEM16A inh: 25*; ANO1 activ: inactive; CHT inh: inactive

Results for CCc1ccc(NC(=O)CSc2nc3ncc(Br)cc3[nH]2)cc1 ?
CHT PAM: inactive; TMEM16A inh: inactive; ANO1 activ: inactive; CHT inh: inactive

Results for c1ccc(Cc2nnc(-c3ccccc3)o2)cc1 ?
CHT PAM: inactive; TMEM16A inh: inactive; ANO1 activ: -6.8*; CHT inh: inactive

What do the screens show for `CCCC(=O)N1CCN(c2nc(CC(C)C)c3c(c2C#N)CCC3)CC1`?
CHT PAM: 7*; TMEM16A inh: inactive; ANO1 activ: inactive; CHT inh: inactive

Results for CCN(Cc1ccccc1)c1c(C(=O)O)cnc2c1cnn2C ?
CHT PAM: inactive; TMEM16A inh: inactive; ANO1 activ: -4.8*; CHT inh: inactive

What do the screens show for `Cc1ccc(Oc2nnc(-c3ccccc3)c3ccccc23)cc1`?
CHT PAM: inactive; TMEM16A inh: inactive; ANO1 activ: inactive; CHT inh: inactive

How did Cc1ccc(NC(=O)CC(C)S(=O)(=O)c2ccc3c(c2)NC(=O)CO3)c(Cl)c1 (centres undefined) do in these assays?
CHT PAM: inactive; TMEM16A inh: inactive; ANO1 activ: inactive; CHT inh: inactive

How did Cc1nnc(SCCn2c(N3CCCCC3)nc3c2c(=O)n(C)c(=O)n3C)s1 do in these assays?
CHT PAM: inactive; TMEM16A inh: inactive; ANO1 activ: inactive; CHT inh: inactive

How did Cc1nn(-c2ccccc2)c(Cl)c1/C=N/Nc1nc2ccccc2[nH]1 do in these assays?
CHT PAM: inactive; TMEM16A inh: inactive; ANO1 activ: -7.3*; CHT inh: inactive

Results for CCOC(=O)c1ccc(NC(=O)NC2CC3CCC(C2)N3Cc2nnnn2Cc2ccco2)cc1 (centres undefined) ?
CHT PAM: inactive; TMEM16A inh: inactive; ANO1 activ: -47*; CHT inh: inactive

What do the screens show for `CC(=O)C1=C(O)C(=O)N(c2nccs2)C1c1ccccc1F` (centres undefined)?
CHT PAM: inactive; TMEM16A inh: inactive; ANO1 activ: inactive; CHT inh: inactive

Results for C#CCOCCOCCOCCNc1nc(N2CCN(C(=O)CCCCCCCCCCNC(=O)[C@@H](CCSC)n3cc(CCO)nn3)CC2)nc(N2CCN(C(=O)CCCCCCCCCCNC(=O)[C@H](CCCN=C(N)N)n3cc(C[C@@H](C)CC)nn3)CC2)n1 ?
CHT PAM: inactive; TMEM16A inh: 100*; ANO1 activ: -26*; CHT inh: inactive

Results for c1coc(CN(Cc2ccco2)c2ncnc3c2oc2ccccc23)c1 ?
CHT PAM: inactive; TMEM16A inh: 100*; ANO1 activ: inactive; CHT inh: inactive
